Results published in ChEMBL document CHEMBL3433997, “St. Jude Leishmania screening dataset” (2016).

How the values were obtained:
Format in all cases: functional
[1] = target: Solute carrier family 2, facilitated glucose transporter member 1 (Homo sapiens) (UniProt P11166); assay: ST_JUDE_LEISH: Cytotoxicity at 2uM final concentration against transgenic Leishmania Mexicana promastigotes LmGLUT1 that are glucose transport deficient and complemented with the human glucose transporter GLUT1. Activity is measured by DNA content using SYBR green in vitro
[2] = target: Hexose transporter 1 (Plasmodium falciparum) (UniProt O97467); assay: ST_JUDE_LEISH: Cytotoxicity at 2uM final concentration against transgenic Leishmania Mexicana promastigotes LmPfHT that are glucose transport deficient and complemented with the Plasmodium falciparum hexose transporter. Activity is measured by DNA content using SYBR green in vitro
[3] = target: Glucose transporter (Leishmania mexicana) (UniProt O61059); assay: ST_JUDE_LEISH: Cytotoxicity at 2uM final concentration against transgenic Leishmania Mexicana promastigotes LmGT2 that are glucose transport deficient and complemented with the L. Mexicana glucose transporter 2. Activity is measured by DNA content using SYBR green in vitro

Chain of Solute carrier family 2, facilitated glucose transporter member 1 (Homo sapiens) (P11166 whole entry): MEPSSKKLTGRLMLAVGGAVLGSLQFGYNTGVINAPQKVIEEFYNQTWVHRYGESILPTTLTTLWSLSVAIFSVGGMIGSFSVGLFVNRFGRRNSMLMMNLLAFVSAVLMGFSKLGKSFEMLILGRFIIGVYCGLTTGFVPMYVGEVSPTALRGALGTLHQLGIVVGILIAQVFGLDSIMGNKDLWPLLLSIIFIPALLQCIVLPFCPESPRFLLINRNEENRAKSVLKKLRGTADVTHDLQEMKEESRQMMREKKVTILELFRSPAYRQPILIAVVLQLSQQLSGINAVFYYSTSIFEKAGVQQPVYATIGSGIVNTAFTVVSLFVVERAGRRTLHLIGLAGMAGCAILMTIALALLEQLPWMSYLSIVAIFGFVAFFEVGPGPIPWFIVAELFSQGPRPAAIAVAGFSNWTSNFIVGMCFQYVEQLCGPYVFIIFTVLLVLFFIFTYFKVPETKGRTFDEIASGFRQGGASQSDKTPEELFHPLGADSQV

SMILES | inhibition [1] [%] | inhibition [2] [%] | inhibition [3] [%]
CCN(c1cc(C)nc(Nc2ccc(Cl)cc2)n1)[C@H]1CCN(Cc2ccccc2)C1 | 9.15 | 7.78 | 6.41
CCCC(C)Nc1nc(C)cc(N[C@@H](Cc2ccccc2)C(=O)Nc2ccc(OC)cc2)n1 (some centres not stated) | 4.27 | 5.6 | 0.54
O=C(NCC(c1ccc(C(F)(F)F)cc1)N1CCCC1)c1cc(-c2ccncc2)c(-c2cccc(O)c2)o1 (configuration not stated) | 0.81 | -0.82 | -0.08
COC(=O)Nc1cc(C(F)(F)F)ccc1N1CCC(CNS(=O)(=O)c2ccc(OC)cc2)CC1 | 7.63 | 4.92 | 6.14
Cc1ccc(NC(=O)c2ccc(CN3CCCN(CCC(C)C)CC3)cc2)cc1F | 7.11 | 7.04 | 9.05
COc1ccc2c(N/N=C/c3ccccc3[N+](=O)[O-])cc(C)nc2c1 | 3.18 | 2.75 | 2.99
CS(=O)(=O)NCCCNCc1ccc(-c2ccc(-c3nc4cc(F)ccc4[nH]3)s2)cc1 | -2.43 | -1.55 | -2.09
CC(=O)N(Cc1ccc(CC(C)NCCc2cccc(Cl)c2)cc1)Cc1ccc(CC(C)NCCc2cccc(Cl)c2)cc1 (configuration not stated) | 83.6 | 72.7 | 99.7
COc1cc(CNCCCCCCNCc2cc(OC)cc3ccccc23)c2ccccc2c1 | 10.8 | 11.7 | 10.4
COc1cc(C2CCN(CCCCNC(=O)c3ccc(NC(=O)c4ccc(Cl)c(Cl)c4)cc3)CC2)ccc1OC(C)C | 1.53 | 4.29 | 1.53
COc1ccc(Nc2nccc(-c3c(-c4cccc(NC(=O)c5c(F)cccc5F)c4)nn4ccccc34)n2)cc1Cl | 0.2 | 1.51 | -0.51
O=C(NCCN1CCCC1)c1cccc(-c2ccc(-c3nc4ccccc4[nH]3)cc2)c1 | 3.79 | 5.32 | 4.26
CC(C)(CNC(=O)[C@@H]1CCCCN1)c1nc(-c2ccc(Cl)c(O)c2)c(-c2ccncc2)[nH]1 | 2.07 | 2.19 | 1.02
C=C(C)C1CC=C(CN2CCCC(n3ccc4cc(NC(=O)c5ccco5)ccc43)CC2)CC1 (configuration not stated) | -1.77 | 3.75 | -2.38
COc1ccc(NC(=O)Nc2ccc(-c3ccccc3)cc2)cc1Cn1nc(Cl)c(N2CCCNCC2)cc1=O | 0.73 | 0.83 | 0.02
CN1CCN(Cc2ccc(-c3ccc4c(Nc5ccc(Cl)cc5F)ccnc4c3)o2)CC1 | 11.9 | 11.8 | 11.1
CC(C)(C)c1ccc(CNC(=O)c2ccc(-c3nc4cc(C(C)(C)C)ccc4[nH]3)cc2)cc1 | 4.41 | 4.23 | 1.77
O=C(C=Cc1ccc(F)cc1)NC1CCC(CCN2CCc3ccc(-c4cnccn4)cc3CC2)CC1 (configuration not stated) | 0.54 | -0.24 | 1.49
O=C(Nc1cccc(CN2CCCN(Cc3ncc[nH]3)CC2)c1)c1cc2ccccc2s1 | 3.43 | 5.48 | 3.3
Cc1ccc(OCC2CCN(c3ncc(C(=O)NC4CC4)cc3Cl)CC2)cc1 | -0.74 | -2.55 | 0.52
CCNc1cc(C(=O)N[C@@H](Cc2ccccc2)[C@H](O)CNC(C)(C)CC(C)(C)C)c(F)c(N2CCCCS2(=O)=O)c1 | -2.27 | -1.17 | -0.53
CN(Cc1ccc(-c2ccc(C(F)(F)F)cc2)cc1)C(=O)Cn1c(CCc2cccc(F)c2F)cc(=O)c2ccc(OCCCN3CCCCC3)cc21 | 1.01 | 0.66 | -0.5
O=C(NCCCN1CCOCC1)c1csc(Nc2ccc(Cl)c(Cl)c2)n1 | 0.69 | 0.58 | 0.12

SMILES | inhibition [1] [%] | inhibition [2] [%] | inhibition [3] [%]
Cc1ccc(NC(=O)c2ccc(N3CCC(c4ccccc4C)CC3)nc2)cc1 | 11.9 | 9.58 | 8.1
COc1ccc(C(=O)C2CC2CN(C)CC(O)c2cc(C)c(OC)cc2C)cc1 (configuration not stated) | 8.26 | 7.67 | 6.57
O=C(NCCCN1CCC(N2CCCCC2)CC1)C1=Cc2cc(Br)ccc2OC1 | 1.4 | 2.63 | 0.26
Oc1ccc(CCNc2nc(NCCCOc3ccccc3-c3ccncc3)nc(N3CCNCC3)n2)cc1 | 3.68 | 5.15 | 5.3
Oc1ccc(CCNCCCCCCNCCc2ccc(-c3ccccc3)cc2)cc1O | 1.33 | 1.69 | 1.57
COCCN(CCOC)c1ncc(-c2ccsc2)c(-c2nc(C)c(C)s2)n1 | -1.28 | 0.1 | 1.83
COCCOc1cc(C)c(C2CCN(CCCCNC(=O)c3ccc(NC(=O)c4ccc(Cl)cc4)cc3)CC2)cc1C | 8.26 | 7.14 | 8.98
CC(C)(C)c1ccccc1OCCCON1C(=N)N=C(N)NC1(C)C | 38 | 59.3 | 37.1
CN(c1ccc2c(c1)nc(NC(=O)C1(c3cc(F)ccc3F)CC1)n2C)c1ccnc(Nc2cccc(CS(C)(=O)=O)c2)n1 | -0.91 | 0.33 | -1.29
O=C(/C=C/c1cccc(Cl)c1)N1CCC(C(O)CN2CCC3(CC2)CN(C(=O)/C=C/c2cccc(Cl)c2)c2ccccc23)CC1 (configuration not stated) | 0.54 | 1.87 | 0.82
CN(C)CCNc1nccc(N2CCc3ncnc(Nc4ccc(OCc5cccc(F)c5)c(Cl)c4)c3C2)n1 | 20 | 28.4 | 3.49
COc1cc2c(C3CCN(CC4CCC(NC(=O)/C=C/c5ccc(Cl)c(Cl)c5)CC4)CC3)c[nH]c2cn1 (configuration not stated) | 9.19 | 8.02 | 7.96
COc1ccc(NC(=O)N2CCN(CCCCCNC(=O)/C=C/c3ccc(C(F)(F)F)cc3)CC2)cc1Cl | 2.21 | 1.82 | 1.35
Fc1ccc2[nH]c(-c3ccc(-c4ccc(CNCCN5CCNCC5)cc4)s3)nc2c1 | 0 | 1.98 | -0.23
O=C(Nc1cccc(CN2CCCN(CC3CCCCC3)CC2)c1)c1ccc(Cl)c(Cl)c1 | 12.1 | 12.2 | 10.5
COc1cccc(-c2cccc(-c3ccc(NC(=O)c4ccc([N+](=O)[O-])o4)cc3)n2)c1 | 66.2 | 59.8 | 23.3
O=C(Nc1cccc(OCc2ccccc2)c1)c1ccc(CN2CCC(Cc3ccccc3)CC2)cc1 | -0.83 | -1.67 | -0.42
CCN(CCCN1CCCCC1)c1cc(C)nc(Nc2ccc(Cl)cc2C)n1 | 1.07 | 1.21 | 1.9
O=C(Nc1ccc2c(c1)CCC2)c1nc(N2CCN(c3ccncc3)CC2)ccc1Cl | 1.84 | 1.86 | 1.75
Cc1cc(C(=O)Nc2nc(-c3ccccn3)nc3ccsc23)no1 | 75.8 | 75.1 | 68.5
Cc1c(-c2cccc(Br)c2)[nH]c2nc(N)nc(N)c12 | 1.29 | 2.55 | 0.97
COc1cc2/c(=N/c3ccc(Br)cc3F)nc[nH]c2cc1OCC1CCN(C)CC1 | -0.8 | 2.56 | 0.95
Cc1oc(-c2cccc(Oc3ccccc3)c2)nc1CN(Cc1cnn(C)c1)C(C)C | 1.56 | 1.15 | 1.83

SMILES | inhibition [1] [%] | inhibition [2] [%] | inhibition [3] [%]
Cc1cc(N[C@@H](Cc2ccccc2)C(=O)NCc2cccc(F)c2)nc(NCCOc2ccccc2)n1 | 4.2 | -1.41 | -0.15
Cc1cc(NC(=O)c2cccs2)ccc1OC1CCN(Cc2ccc(C#N)cc2)C1 (configuration not stated) | 2.86 | 4.23 | 3.26
CCN1CCN(c2cc(C)c3cc(NC(=O)c4ccc(Br)o4)ccc3n2)CC1 | 6.38 | 6.62 | 8.17
O=C(/C=C/c1ccc(Cl)c(Cl)c1)NCCCCCN1CCC(C(=O)Nc2ccc3c(c2)OCO3)CC1 | 6.29 | 5.08 | 5.17
S=C(NCCN1CCOCC1)Nc1ccccc1 | -1.94 | 0.47 | 0.17
Cc1cccc2nc(-c3ccc(-c4ccc(CN5CCN(CCN6CCOCC6)CC5)cc4)s3)[nH]c12 | 2.9 | 3.89 | 1.02
Cc1cc(-c2ccc3c(c2)CCN(CCC2CCC(NC(=O)/C=C/c4cccc(Cl)c4)CC2)CC3)on1 (configuration not stated) | 4.19 | 3.51 | 3.57
O=C(Nc1cccc(-c2nn3ccccc3c2-c2ccnc(Nc3cccc(C(F)(F)F)c3)n2)c1)c1c(F)cccc1F | 0.32 | 1.06 | 0.07
Fc1ccc2[nH]c(-c3ccc(-c4ccc(CNCCc5cccnc5)cc4)s3)nc2c1 | 6.23 | 3.19 | 3.21
Cc1[nH]cnc1CSCCN/C(=N\C#N)NCCCCCCCCN/C(=N/C#N)NCCSCc1nc[nH]c1C | 2.45 | 2.15 | 2.98
CCCc1cc(OC)c(CC2c3cc(O)c(C)cc3CCN2C)cc1OC (configuration not stated) | -2.27 | -4.03 | 3.59
O=C(NC1CCN(Cc2ccccc2)CC1)c1cc(-c2ccncc2)c(-c2ccc(Cl)c(O)c2)o1 | 2.8 | 1.63 | 0.77
O=C(CN1CCN(C(=O)c2ccco2)CC1)Nc1ccc(Br)cc1Cl | -3.24 | -1.31 | -0.59
CN(C)CC(=O)Nc1ccc(-c2ccc3ccnc(N)c3c2)cc1 | 13.7 | 24.3 | 5.49
C[C@H]1CN(Cc2cccc(-c3cc(CNC(=O)c4cccc(C(=O)c5ccc(Cl)c(Cl)c5)c4)ccc3F)c2)CCN1 | 1.24 | 2.34 | 1.43
CC(=O)Nc1ccc([N+](=O)[O-])c2c(Br)cccc12 | 8.2 | 8.74 | 10.4
CC(C)NC[C@@H](O)[C@H](Cc1ccccc1)NC(=O)c1cc2c3c(c1)c(C(C)C)cn3CCS(=O)(=O)N2C | 2.21 | 2.85 | 2.8
COc1cc(Nc2nccc(N3CCC(NC(=O)c4cc5ccccc5s4)C3)n2)cc(OC)c1OC (configuration not stated) | 0.5 | 0.56 | -0.45
Cc1ccc(Nc2nccc(NCC(O)c3cccc(C)c3)n2)cc1 (configuration not stated) | 5.47 | 4.73 | 3.22
Cc1cc(N[C@@H](CC(C)C)C(=O)Nc2ccccc2)nc(NCCc2ccccc2)n1 | 3.68 | 2.93 | 0.92
COc1ccc2nccc([C@@H](O)CN3CCC(NCc4cc5cccc(O)c5[nH]4)CC3)c2c1 | 1.85 | 2.02 | 3.77
CC(C)C[C@@H](C(=O)N[C@@H](CCCCNC(=O)OCc1ccccc1)C(=O)Nc1nccs1)[C@H](C)N(O)C=O | 3.19 | 3.38 | 0.49
Cc1nc2nc(N)nc(N)c2c(C)c1Cc1cccc(C(N)=O)c1 | 1.17 | 1.95 | -1.43
